Screening data from PubChem BioAssay.
A selection: hits, their analogues and other compounds. The true share with any hit is near 0.9%.
BJeLR viab HTS = compounds reducing viability of BJeLR cells; BJeLR fibroblasts viability, CellTiterGlo ATP luminescence, 48 h; HRASV12, hTERT and SV40 LT/ST transformed; viability loss activity score, % (test concentration not listed); actives 0.64% (n = 30,000); AID 2275; in the data active = viability loss activity score above about 50%;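 also: higher score means fewer live cells and less ATP luminescence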
A1 inhib = A1 inhibition; MEF A1-2A-BIM cells, caspase-Glo luminescence, 3 h; percent of clofoctol signal, DMSO as zero; caspase activation, % (no concentration beside the values); actives 0.51% (n = 21,000); AID 2241;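 active = most replicate scores above 10, or exactly half above 10 with mean activity above 10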;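 also: effector caspase 3 and 7 activity cleaving a DEVD luciferin substrate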
Of the large screens only hits and unclear results are named; the others gave an inactive call.

CC(=O)O[C@@H](c1nc2ccccc2c(=O)n1[C@@H]1C[C@@]2(OC1=O)c1ccccc1N1C(=O)[C@H](C)N(O)[C@@H]12)C(C)C	none
O=C(Nc1ccc2c(C(F)(F)F)cc(=O)oc2c1)c1cc(Cl)cc(Cl)c1	none
O=C(CSC(c1ccccc1)c1ccccc1)Nc1ccccc1	none
COc1ccc(-n2c(C)nc3ccccc3c2=O)cc1	none
COC[C@H]1OC(=O)c2coc3c2[C@@]1(C)C1=C(C3=O)C2CCC(=O)[C@@]2(C)C[C@H]1OC(C)=O (stereo not given in full)	A1 inhib 52
COC(=O)c1ccc(OP2(=O)COc3ccccc3OC2)cc1	none
COC1CC(OC2C(C)OC(OC3C(C)OC(OC4C(C)OC(O[C@H]5CC[C@@]6(C)C(=CC[C@]7(O)C6CC(OC(=O)c6ccccc6)[C@@]6(C)[C@]7(O)CC[C@@]6(O)C(C)=O)C5)CC4OC)CC3OC)CC2OC)OC(C)C1O (stereo not given in full)	BJeLR viab HTS 75
CCc1nc2ccccc2c(=O)n1-c1ccccc1Cl	none
CO[C@H]1[C@H](O)[C@H](O[C@H]2CC[C@]3(C)C4CC[C@]5(C)[C@H](C6=CC(=O)OC6)CC[C@]5(O)C4CC[C@@H]3C2)O[C@@H](C)[C@@H]1O[C@@H]1O[C@H](CO[C@@H]2O[C@H](CO)[C@@H](O)[C@H](O)[C@H]2O)[C@@H](O)[C@H](O)[C@H]1O (stereo not given in full)	BJeLR viab HTS 100
O=C(NC(=O)c1ccccc1Cl)Nc1ccc2c(c1)S(=O)(=O)C=C2	none
CC(=O)O[C@H]1C[C@H](O[C@H]2[C@@H](O)C[C@H](O[C@H]3[C@@H](O)C[C@H](O[C@H]4CC[C@@]5(C)C(CCC6C5C[C@@H](O)[C@]5(C)[C@@H](C7=CC(=O)OC7)CC[C@]65O)C4)O[C@@H]3C)O[C@@H]2C)O[C@H](C)[C@H]1O[C@@H]1O[C@H](CO)[C@@H](O)[C@H](O)[C@H]1O (stereo not given in full)	BJeLR viab HTS 109
COc1ccc(C[C@H]2NC[C@H](O)[C@H]2OC(C)=O)cc1	BJeLR viab HTS 117, A1 inhib 13
COc1ccc(/C=C/C(=O)C2C(=O)NC34CCCCC3C2c2ccccc2O4)c(OC)c1OC (stereo not given)	none (no result: A1 inhib)
COC(=O)CC1=C(C(=O)OC)C2(C(=O)Nc3ccccc32)C(C(=O)OC)=C(N)O1 (stereo not given)	none
Cc1cc(-n2c(=S)[nH]c3ccccc3c2=O)ccc1Br	none
COc1ccc2c(c1OC)C(=O)O[C@@H]2[C@@H]1c2cc3c(cc2CCN1C)OCO3	none
COC(=O)[C@H]1O[C@@H]2C[C@H]3OC(n4cnc5c(N)ncnc54)[C@H](OC)[C@H]3O[C@@]2(O)[C@@H](O)[C@@H]1O (stereo not given in full)	none
N#CC(C#N)=Cc1ccc(O)c(O)c1	none
CC(C)c1cc2c(cc1O)[C@@]1(C)CCCC(C)(C)[C@@H]1CC2O (stereo not given in full)	none
CO[C@@H]1[C@H](O)[C@@H](O[C@@H]2C[C@H]3CC[C@@H]4C(CC[C@]5(C)[C@@H](C6=CC(=O)OC6)CC[C@]45O)[C@@]3(C)[C@H](O)C2)O[C@H](C)[C@@H]1O[C@@H]1O[C@H](CO)[C@@H](O)[C@H](O)[C@H]1O (stereo not given in full)	BJeLR viab HTS 111
CC(C)(C)c1cc(C=C(C#N)C#N)cc(C(C)(C)C)c1O	BJeLR viab HTS 71
CSc1ncccc1C1=N/C(=C\N(C)C)C(=O)O1	none
C=C1C(=O)O[C@@H]2/C=C(/C)CC/C=C(/C)C[C@@H](OC(=O)/C(=C/CO)CO)C12 (stereo not given in full)	none
COC(=O)[C@@]12C(=O)C(C)C(=O)[C@]1(C)C(C)=C[C@H]1[C@]3(C)CC[C@H](OC(C)=O)C(C)(C)[C@H]3CC[C@@]12C (stereo not given in full)	none
CCN1CC2(COC)CCC(O)C34C5CC6C(OC)CC(O)(C5C6O)C(C(OC)C23)C14 (stereo not given)	none
N#Cc1cc2c(nc1SCc1ccccc1Br)C1CCN2CC1	none (no result: A1 inhib)
